# Test results taken from ChEMBL document CHEMBL3988442, “University of Dundee, Small-Polar-MMV Screening Library” (2021).
# The whole screen tested about 69,000 compounds, of which about 1,000 (1.4%) showed an effect of 50% or more. For the sample, strong results were picked, then their nearest neighbours and some compounds at random.
# System: Leishmania donovani
# Test: Leishmania intramacrophage assay
# Format: functional, organism-based
# Design: scale not given: in the data most compounds retested in dose-response had high values
smiles,measurement,setting,value
CC(C)C(=O)N1CC[C@H]2N(C)CC[C@@]2(C(=O)Nc2cccnc2)CC1.O=C(O)C(F)(F)F.O=C(O)C(F)(F)F,Percent Effect,"30.3 µM, […]",36.27%
CCN(CC)C(=O)c1ccn(COc2cc(C)cc(C)c2)n1,Percent Effect,"30 µM, 30.03 µM",51.39%
CCOC1(C)C(=O)c2ccccc2N1Nc1ccccc1C(=O)CC (stereo not given),Percent Effect,"30.3 µM, […]",19.56%
C1Cc2nc(CCNc3nc(C4CC4)nc4c3CCNCC4)sc2C1,Percent Effect,"30.3 µM, […]",95.48%
CCC(CNc1ncnc2oc(C)nc12)Cc1ccccc1 (stereo not given),Percent Effect,"30.3 µM, […]",45.54%
COc1cccc(CN2CCCC3(CCN(C(=O)N4CCCC4)C3)C2)c1.O=C(O)C(F)(F)F (stereo not given),Percent Effect,"30.3 µM, […]",1.476%
Cc1nc(COC(=O)c2cccnc2C)no1,Percent Effect,"30.3 µM, […]",42.97%
O=C1CC[C@H](C(=O)N(Cc2cccc(Br)c2)C2CC2)N1,Percent Effect,"30.3 µM, […]",50.36%
COc1ccccc1N1CC(NC(=O)c2cc(C(C)C)nn2C)CC1=O (stereo not given),Percent Effect,"30.3 µM, […]",57.19%
CCn1nccc1CN(C)C(=O)Cn1nc(C)c(C)c1C,Percent Effect,"30.3 µM, […]",6.99%
Cc1c(C(=O)O)cnn1-c1ccc(-c2nc(C3CC3)no2)cn1,Percent Effect,"30.3 µM, […]",11.33%
O=C(NCCc1ccccc1F)NCC(O)c1cccc(F)c1 (stereo not given),Percent Effect,30 µM,19.34%
O=C1CCC(=O)N1CCN1CCC(=Cc2ccccc2)CC1,Percent Effect,"30.3 µM, […]",5.63%
Cc1cc(N2CCC(N(C)C(=O)Nc3ccccc3)CC2)nc(C)n1,Percent Effect,"30 µM, 30.03 µM",11.78%
CC(OCc1ccccc1)C(=O)NC1CCN(CC(N)=O)CC1 (stereo not given),Percent Effect,"30.3 µM, […]",21.11%
Cc1ccccc1OCn1ccc(C(=O)NCCN2CCOCC2)n1,Percent Effect,"30.3 µM, […]",-13.65%
O=C(COCCOc1ccccc1)NC1CCN(c2ncccn2)CC1,Percent Effect,"30.3 µM, […]",21.86%
Cc1cccc(=O)n1CCCNc1ncnc2c1CCNCC2,Percent Effect,"30.3 µM, […]",9.317%
CCC(Nc1nc(C)nc2onc(C)c12)c1cccs1 (stereo not given),Percent Effect,"30.3 µM, […]",50.11%
CN1CCCN(C(=O)c2nc3sccn3c2-c2ncc[nH]2)CC1,Percent Effect,"30.3 µM, […]",0.9103%
O=C(Nc1cc(C(F)(F)F)c[nH]c1=O)C1CCNCC1,Percent Effect,"30.3 µM, […]",29.22%
Cc1cnc(C)c(N2CCCC(CO)(Cc3cccc(Cl)c3)C2)n1 (stereo not given),Percent Effect,"30.3 µM, […]",-33.57%
CCC(C)NC(=O)NCc1cc2n(n1)CCCN(C1CCCCC1)C2 (stereo not given),Percent Effect,"30.3 µM, […]",50.3%
Cc1ccc2c(n1)N(CCN(C)C)CCN(C(=O)c1cccs1)C2.O=C(O)C(F)(F)F.O=C(O)C(F)(F)F,Percent Effect,"30.3 µM, […]",50.31%
COc1ccccc1Nc1nc2c(C)nn(C)c2c(=O)n1C,Percent Effect,"30.3 µM, […]",-67.83%
Cn1ccc(NC(=O)Cc2ccccc2F)n1,Percent Effect,"30.3 µM, […]",-10.05%
CCSCC(C)NCc1ccccc1-n1ccnc1 (stereo not given),Percent Effect,"30.3 µM, […]",-5.681%
CC(=O)N1CCC2(CC1)CC(C(C)C)=NO2,Percent Effect,"30.3 µM, […]",-2.802%
COCc1ncc(CN2CC[C@@](C)(O)[C@@H](Cc3ccccc3)C2)cn1,Percent Effect,"30.3 µM, […]",11.16%
CC(C)Cc1cc(CC2(NCc3ccccc3Cl)COC2)no1,Percent Effect,"30.3 µM, […]",8.785%
Cn1cc(CN2CCC[C@]3(C[C@@H](Oc4ncccc4F)CO3)C2)cn1.O=C(O)C(F)(F)F.O=C(O)C(F)(F)F,Percent Effect,"30.3 µM, […]",62.31%
CCc1nn(C)c(Cl)c1CN1C[C@@H](NC(=O)N(C)C)[C@H](C(C)C)C1,Percent Effect,"30.3 µM, […]",11.23%
CCOc1ccc(CN(C)C(=O)c2nc(N3CCCC3)ncc2Cl)cc1,Percent Effect,"30.3 µM, […]",58.99%
O=C(c1cccnc1)N1CCC2(CC1)CCN(Cc1ccccn1)C2=O,Percent Effect,"30.3 µM, […]",28.38%
CCOc1ccc(C(C)Nc2ncnc3c2CCNC3)cc1OCC (stereo not given),Percent Effect,"30.3 µM, […]",19.33%
COc1ccc(N(c2ccccc2)c2ccc(C(=O)O)s2)cc1,Percent Effect,"30.3 µM, […]",6.692%
Cc1ccc(-c2cc(C(F)(F)F)nc(N3CCOCC3)n2)s1,Percent Effect,"30.3 µM, […]",2.404%
Cc1cnc(C(=O)N2CCCC3(CCN(c4cnn(C)c4)C3=O)C2)cn1 (stereo not given),Percent Effect,"30.3 µM, […]",-31.28%
O=c1[nH]ncc(NCCOc2ccc3c(c2)CCC3)c1Cl,Percent Effect,"30.3 µM, […]",53.95%
CNC(=O)N1CC[C@H]2N(C)CC[C@@]2(C(=O)Nc2ccccc2)CC1,Percent Effect,"30 µM, 30.03 µM",11.56%
Cc1nn(C)c(C)c1-c1c(-c2ccccc2)ncn1[C@H](CO)C(=O)O,Percent Effect,"30.3 µM, […]",46.15%
Cc1noc(C)c1CNCc1nn(-c2ccccc2)c2c1CCC2,Percent Effect,"30.3 µM, […]",-2.831%
Cc1nc(-c2cncnc2C2CCCNC2)no1.Cl.Cl (stereo not given),Percent Effect,"30.3 µM, […]",9.405%
COc1ccc(C)cc1NC(=O)Nc1cnc(N2CCOCC2)nc1,Percent Effect,"30.3 µM, […]",-26.13%
CC(=O)N1CCCN(C2CCCCc3ccccc32)CC1 (stereo not given),Percent Effect,"30.3 µM, […]",18.35%
CC(C)CNc1nc2c(cc1C(=O)NCC1CC1)CCNCC2,Percent Effect,"30.3 µM, […]",79%
Cn1cncc1CN1CCCC1c1cncc(Oc2ccc(F)cc2)n1 (stereo not given),Percent Effect,"30.3 µM, […]",23.83%
COCCNc1nc2c(c(NCC3CCOC3)n1)CCNCC2 (stereo not given),Percent Effect,"30.3 µM, […]",32.27%
CS(=O)(=O)N1C[C@H]2N(c3ncccn3)CCC[C@@]2(C(=O)NCC2CC2)C1,Percent Effect,"30.3 µM, […]",51.67%
CN1CC[C@@H]2[C@@H](CO[C@H]2CNC(=O)c2nccn2C)C1.O=C(O)C(F)(F)F,Percent Effect,"30.3 µM, […]",58.2%
Cc1cc(C(=O)N2C[C@@H]3[C@@H](CN(C)CCc4ccccn4)[C@@H]3C2)c(C)o1,Percent Effect,"30.3 µM, […]",-26.53%
COc1cccc(CNC(=O)c2cc(C)nc(N3CCCC3)n2)c1,Percent Effect,"30.3 µM, […]",4.164%
COc1ccc(CN2C[C@@H](CN(C)C)[C@@H](CO)C2)c(Cl)c1OC,Percent Effect,"30.3 µM, […]",52.59%
Cc1ccc(S(=O)(=O)N2CCN(CCC#N)CC2)s1,Percent Effect,"30.3 µM, […]",34.19%
CN(C(=O)CCc1nc(C2CC2)no1)c1cc(C#N)c2ccccc2n1,Percent Effect,"30.3 µM, […]",-8.685%
Cc1noc(C)c1CN1CCC(NC(=O)OC(C)(C)C)CC1,Percent Effect,"30.3 µM, […]",3.614%
CC(C)c1noc(C2CCN(S(=O)(=O)c3cccs3)CC2)n1,Percent Effect,"30.3 µM, […]",-2.602%
COC(=O)C(C)N1CCCc2cc(OC)ccc2C1 (stereo not given),Percent Effect,"30.3 µM, […]",8.236%
CN(C)CCOCC1CN(Cc2ccsc2)Cc2ccnn2C1.O=C(O)C(F)(F)F.O=C(O)C(F)(F)F.O=C(O)C(F)(F)F (stereo not given),Percent Effect,"30 µM, 30.03 µM",9.716%
O=C(c1ccc(=O)[nH]n1)N1CCNCC1c1ccccc1 (stereo not given),Percent Effect,"30.3 µM, […]",-5.209%
O=C(c1ccc(-c2ccccc2)[nH]c1=O)N1CCN(C2CC2)CC1,Percent Effect,"30.3 µM, […]",25.14%
CCN1CCOCC12CCN(c1cnccn1)CC2.O=C(O)C(F)(F)F,Percent Effect,"30.3 µM, […]",19.49%
COCCN1CCCCC12CC(=O)N(c1ccccc1OC)C2.O=C(O)C(F)(F)F (stereo not given),Percent Effect,"30.3 µM, […]",20.15%
COC(=O)N1CCCC(C(=O)Nc2nc(C)c(SC)s2)C1 (stereo not given),Percent Effect,"30.3 µM, […]",9.664%
COc1ncccc1C(=O)N1CC[C@]2(C[C@@H](Oc3cccnc3)CO2)C1.O=C(O)C(F)(F)F.O=C(O)C(F)(F)F,Percent Effect,"30.3 µM, […]",31.08%
O=C(NCCn1nc2ccccn2c1=O)c1sccc1-c1ccccc1,Percent Effect,30 µM,25.6%
Cc1cnc(C)c(N2CCCC(CO)(Cc3ccccc3C)C2)n1 (stereo not given),Percent Effect,"30.3 µM, […]",58.45%
Cc1noc(C)c1CN(C)C(=O)Cn1c(=O)n(C)c2ccccc21,Percent Effect,"30.3 µM, […]",12.61%
CNC(=O)N1CC[C@@H]2CN(Cc3cccc(OC)c3)S(=O)(=O)[C@@H]2CC1,Percent Effect,"30.3 µM, […]",61.69%
NC(=O)C1CCN(C(=O)Cc2ccc(Cl)c(Cl)c2)CC1,Percent Effect,"30.3 µM, […]",12.37%
Cc1nc(CN2CCc3ncnc(-c4ccccc4)c3CC2)cs1.O=C(O)C(F)(F)F,Percent Effect,"30.3 µM, […]",41.98%
O=C1COc2c(cccc2C(=O)N2CCCC(n3cccn3)C2)N1 (stereo not given),Percent Effect,"30.3 µM, […]",-19.69%
O=C(NC1CC1)c1ccn(COc2c(Cl)cccc2Cl)n1,Percent Effect,"30.3 µM, […]",26.41%
CC(C)C1CN(C(=O)c2ccccc2)CCS1 (stereo not given),Percent Effect,"30.3 µM, […]",-6.451%
Cc1ccc([C@]2(O)CC[C@H]3CN(Cc4cccc(Cl)c4Cl)C[C@H]32)nc1.O=C(O)CC(O)(CC(=O)O)C(=O)O,Percent Effect,"30 µM, 30.03 µM",12.17%
Cc1ccc([C@]2(O)CC[C@H]3CN(Cc4cc(C)c(O)c(C)c4)C[C@H]32)nc1.O=C(O)CC(O)(CC(=O)O)C(=O)O,Percent Effect,"30 µM, 30.03 µM",50.06%
Cc1cc(-c2cnc(N3CCSCC3)nc2C(C)C)on1,Percent Effect,"30.3 µM, […]",-38.52%
Cn1cnc2c1CCN(CC(=O)N(Cc1ccsc1)C1CC1)C2,Percent Effect,"30.3 µM, […]",1.808%
CC1(C)CC(=O)c2cnc3nc(N4CCCCC4)nc(O)c3c2C1,Percent Effect,"30.3 µM, […]",10.62%
Cc1cccc(CS(=O)(=O)Cc2ccn(C)c(=O)c2)c1,Percent Effect,"30.3 µM, […]",18.93%
O=C(c1cc2c([nH]c1=O)CCC2)N1CCCCCC1c1ccncc1 (stereo not given),Percent Effect,"30.3 µM, […]",26.35%
CCN(CC)c1nc(Nc2cccc(C(C)O)c2)nc2ccccc12 (stereo not given),Percent Effect,"30.3 µM, […]",66.27%
CC(O)c1cccc(Nc2nc(NCCO)c3ccccc3n2)c1 (stereo not given),Percent Effect,"30.3 µM, […]",37.25%
CCN(CC)c1nc(Nc2cccc(C(=O)O)c2)nc2ccccc12,Percent Effect,"30.3 µM, […]",3.255%
CCn1ncc(S(=O)(=O)N[C@@H]2CCC[C@@H](n3ccnc3)[C@@H]2O)c1C,Percent Effect,"30.3 µM, […]",16.74%
NCCC(=O)N1CCC2(CC1)CN(C(=O)c1ccc(Cl)cc1)CCO2,Percent Effect,"30.3 µM, […]",0.3697%
Cc1ccc(C(=O)N2CCC(Oc3ccc(C)c(C)c3)CC2)c(=O)[nH]1,Percent Effect,30 µM,57.43%
Cc1ccc(C(=O)N2CCC(Oc3ccccc3)CC2)c(=O)[nH]1,Percent Effect,30 µM,12.56%
Cc1ccc(C(=O)N2CCOC3(CCCC3)C2)c(=O)[nH]1,Percent Effect,"30.3 µM, […]",4.345%
COc1ccc(OC2CCN(C(=O)c3ccc(C)[nH]c3=O)CC2)cc1,Percent Effect,30 µM,26.55%
Cc1ccc(C(=O)N2CCC3(CCCCC3)C2)c(=O)[nH]1,Percent Effect,"30.3 µM, […]",56.07%
Cc1ccc(C(=O)N2CCC3(CCCC3)CC2)c(=O)[nH]1,Percent Effect,"30.3 µM, […]",27.16%
COCCCC(=O)N1CCC(Nc2cccnn2)CC1,Percent Effect,30 µM,-18.1%
CNC(=O)[C@H]1CC[C@@H]2[C@@H](CCN2CCOCc2ccccc2)O1.O=C(O)C(F)(F)F,Percent Effect,"30.3 µM, […]",45.25%
Cc1cc(NC2CCc3nc(C(C)C)nn3C2)n2ncnc2n1 (stereo not given),Percent Effect,"30.3 µM, […]",-19.33%
CC[C@@H](C)[C@H](NC(=O)Cn1ccc2c(Cl)cccc21)C(=O)O,Percent Effect,"30.3 µM, […]",7.093%
Cc1nnc(C(C)N(C)Cc2c(C)nn(-c3ccccc3C)c2C)o1 (stereo not given),Percent Effect,"30.3 µM, […]",60.72%
CCc1nnc(C(C)N(C)Cc2c(C)nn(-c3ccccc3)c2C)o1 (stereo not given),Percent Effect,"30.3 µM, […]",21.58%
Cc1nnc(C(C)N(C)Cc2c(C)nn(-c3ccccc3)c2C)o1 (stereo not given),Percent Effect,"30.3 µM, […]",15.94%
O=C(NCC1(O)CCC1)c1cccc(-n2cccn2)c1,Percent Effect,"30.3 µM, […]",0.6562%
